Reference: PubChem BioAssay (NCATS)
Values joined by “and” are separate entries in the source; they are usually repeats but may differ in a detail not shown here. Identical values can stand only once. Records with an inconclusive call do not appear. Active and inactive are the calls of the source. Unless noted, calls follow the shape of the dose curve; as a rule, active = well fitted curve in the direction sought with a large enough effect; inconclusive = small, poorly fitted or top-dose-only effect, or another doubt; inactive = no such curve, though single readings can be large; an effect the other way counts as inactive or inconclusive.

Key:
[1] = Cellular Toxicity (caspase-3) BJ (AID 658);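 also: 0% = DMSO basal and 100% = 10 µM staurosporine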
Procedure, shortened: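 Plated BJ cells (1000/well) rested 5 hr, received compound for 16 hr at 37 °C, then Caspase-Glo 3/7 reagent for 1 hr at room temperature before luminescence reading.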

[2] = Cellular Toxicity (caspase-3) SK-N-SH (AID 661);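 also: 0% = DMSO basal and 100% = 10 µM staurosporine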
Procedure, shortened: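 Cells were seeded and incubated 5 hr at 37 °C, dosed with compound over a concentration range for 16 hr, then given Caspase-Glo 3/7 reagent for 1 hr at room temperature before luminescence reading.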

[3] = Cellular Toxicity (caspase-3) H-4-II-E (AID 663); settings: Potency: caspase-3 activation;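 also: cells exposed to compound for 16 hr before readout; 0% = DMSO basal and 100% = 100 µM tamoxifen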
Procedure, shortened: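 Caspase 3/7 activation measured in H-4-II-E cells in complete culture medium after 16 hr treatment at 37 °C, using luciferase-coupled substrate readout; AC50 values come from Hill-equation fits of normalized concentration-response data.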

[4] = Cellular Toxicity (caspase-3) N2a (AID 665);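 also: compound exposure lasted 16 h at 37 °C before readout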
Procedure, shortened: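 Caspase-3/7 activation, measured as increased luminescence from aminoluciferin release, is quantified in mouse N2a cells exposed to compounds for 16 h. Values are normalized to DMSO and 10 uM staurosporine, with AC50 derived by Hill modelling.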

[5] = Cell Viability - LYMP1-002 - Assay at 16 hr (AID 948);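 also: 0% = DMSO alone and full effect = 92 µM tetraoctylammonium bromide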
Procedure, shortened: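 LYMP1-002 human lymphoblastoid cells, 2500/well, were treated with compounds for 16 hr at 37 C in complete medium. Viability was read as intracellular ATP by CellTiter-Glo luminescence, and AC50 was derived from a Hill fit to concentration-response data.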

[6] = MultiTox-Fluor Cytotoxicity Assay - LYMP1-003 - Dead Cells (AID 961);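 also: cells exposed to compound for 16 h at 37 °C; nearly all actives have a fitted effect of over 70% in size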; also: potency is read from the fitted curve at half-maximal effect
Procedure, shortened: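 Acute toxicity is scored as increased dead-cell protease activity in human lymphoblastoid LYMP1-003 cells after 16 h compound exposure in complete culture medium. Activity is normalized to DMSO basal and 15 uM tetraoctylammonium bromide as full response.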

[7] = Cell Viability - LYMP2-019 (AID 973);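 also: cells exposed to compound for 24 h at 37 °C; nearly all actives have a fitted effect of over 55% in size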; also: potency is read from the fitted curve at half-maximal effect
Procedure, shortened: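 Cytotoxicity is scored as a concentration-dependent drop in cellular ATP after cells (2500/well) receive compound for 24 hr at 37 C. Tetraoctylammonium bromide serves as positive control.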

[8] = Cell Viability - LYMP2-023 (AID 975);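 also: series mostly up to about 92 µM; plate controls were DMSO only for no effect and 92 µM tetraoctylammonium bromide control for full effect; nearly all actives have a fitted effect of over 55% in size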
Procedure, shortened: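 Steps: seed 2500 human lymphoblastoid cells per well, incubate 5 hr at 37 C, add compound for 24 hr at 37 C, add CellTiter-Glo, hold 30 min at room temperature, read luminescence. AC50 derived by Hill modelling.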

[9] = Cell Viability - LYMP2-008 (AID 980);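 also: cells exposed to compound for 24 h at 37 °C; % is scaled to controls: 0 for no effect and ±100 for the full control effect; nearly all actives have a fitted effect of over 60% in size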
Procedure, shortened: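 Cells seeded at 2500/well and rested 5 hr at 37 C; compounds added over a concentration range and incubated 24 hr at 37 C; CellTiter-Glo added, 30 min at room temperature; luminescence read and AC50 fitted with Hill model.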

[10] = Cell Viability - LYMP2-018 (AID 985);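 also: compound exposure lasted 24 hr at 37 °C; plate controls were DMSO only for no effect and tetraoctylammonium bromide at 92 µM for full effect; nearly all actives have a fitted effect of over 50% in size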
Procedure, shortened: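 Seed 2500 lymphoblastoid cells per well, incubate 5 hr at 37 C, add compound and incubate 24 hr at 37 C, add CellTiter-Glo, wait 30 min at room temperature, then read luminescence.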

[11] = Cell Viability - LYMP1-002 - Assay at 24 hr (AID 993); also: % is scaled to controls: 0 for no effect and ±100 for the full control effect
Procedure, shortened: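 Acute toxicity is measured as concentration-dependent loss of cellular ATP in a human lymphoblastoid line (Coriell LYMP1-002) after 24 h treatment in complete medium. ATP is quantified by luciferase luminescence and AC50 derived by Hill modelling.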

[12] = qHTS assay for cell viability of HEK293 cells (AID 743288); settings: ATP luminescence (CellTiter-Glo), 18 h, stronger effect = lower value; also: % is scaled to controls: 0 for no effect and ±100 for the full control effect; nearly all actives have a fitted effect of over 50% in size
Procedure, shortened: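 Steps: plate 2,000 parental HEK293 cells per well; incubate ≥5 h, 37 C; add compounds in DMSO; incubate 18 h, 37 C; add CellTiter-Glo; wait 30 min at room temperature; read luminescence.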

[13] = qHTS assay for small molecule activators of the human pregnane X receptor (PXR) signaling pathway (AID 720659; call rule not given here; also: 0% is about no effect)
[14] = Cell Viability - BJ (AID 421; calls by dose curve;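 also: potency is read from the fitted curve at half-maximal effect; cells exposed to compound for 40 hours at 37 °C before readout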); settings: BJ fibroblast viability, qHTS
Procedure, shortened: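 Quantitative HTS: ATP depletion in BJ cells after 40 hr compound exposure in complete culture medium, detected with CellTiter-Glo; AC50 from standard Hill fits.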

[15] = Cell Viability - LYMP1-003 - Assay at 40 hr (AID 964); also: series mostly up to about 92 µM; % is scaled to controls: 0 for no effect and ±100 for the full control effect; nearly all actives have a fitted effect of over 60% in size
Procedure, shortened: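 Luminescent ATP signal (CellTiter-Glo) served as the viability read-out after 40 hr compound treatment of human lymphoblastoid LYMP1-003 cells at 37 C. Decreases in ATP were fitted with the Hill equation to give AC50.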

[16] = Cell Viability - LYMP2-011 (AID 969); also: nearly all actives have a fitted effect of over 60% in size; also: potency is read from the fitted curve at half-maximal effect
Procedure, shortened: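 In this qHTS cytotoxicity format, compounds are tested across concentrations on human lymphoblastoid cells in complete medium for 24 hours at 37 C. Viability is taken as cellular ATP measured by luciferase luminescence.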

CCCCOCC1CO1 (configuration not stated)
inactive: outcome [1] | Potency [2] | Potency [3] | outcome [4] | outcome [5] | Potency [6] | Potency [7] | Potency [8] | Potency [9] | Potency [10] | Potency [11] | max response [12] -19.5% | outcome [13]

N#CC(Cl)(Cl)Cl
inactive: Potency [14] > 92 µM | outcome [1] | Potency [2] | Potency [3] | outcome [4] | outcome [5] | Potency [15] | Potency [16] | Potency [7] | Potency [8] | Potency [9] | Potency [10] | Potency [11] | max response [12] -13% | outcome [13]

CC(C)(C)OOC(=O)c1ccccc1
inactive: Potency [14] > 92 µM | outcome [1] | Potency [3] | outcome [4] | outcome [5] | Potency [15] | Potency [16] | Potency [7] | Potency [8] | Potency [9] | Potency [10] | Potency [11] | max response [12] 7.08% and -4.29% | outcome [13]

BrCC(Br)C1CCC(Br)C(Br)C1 (configuration not stated)
inactive: Potency [14] > 92 µM | outcome [1] | Potency [2] | Potency [6] | Potency [15] | Potency [16] | Potency [7] | Potency [8] | Potency [9] | Potency [10] | Potency [11]

CC(C)OC(=O)Cc1ccccc1
inactive: Potency [2] | Potency [3] | outcome [4] | Potency [6] | Potency [15] | Potency [7] | Potency [8] | Potency [9] | Potency [11] | max response [12] -4.3% | outcome [13]

O=[N+]([O-])/C=C/c1ccccc1
active: Potency [6] 50.1 µM | Potency [16] 50.1 µM | Potency [7] 39.8 µM
inactive: Potency [14] > 92 µM | outcome [1] | Potency [2] | outcome [5] | Potency [15] | Potency [11] | max response [12] -10.7%

Cc1ccc(N)cc1Cl
inactive: outcome [1] | Potency [2] | outcome [4] | outcome [5] | Potency [6] | Potency [15] | Potency [16] | Potency [7] | Potency [8] | Potency [9] | Potency [10] | Potency [11] | max response [12] -1.75% | outcome [13]

O=C(Cl)c1ccccc1F
inactive: Potency [14] > 92 µM | outcome [1] | Potency [2] | Potency [3] | outcome [4] | outcome [5] | Potency [6] | Potency [15] | Potency [16] | Potency [7] | Potency [8] | Potency [9] | Potency [10] | max response [12] -8.76% | outcome [13]

O=NN1CCCCC1
inactive: Potency [14] > 92 µM | outcome [1] | Potency [2] | Potency [3] | outcome [4] | outcome [5] | Potency [6] | Potency [15] | Potency [16] | Potency [7] | Potency [8] | Potency [10] | outcome [13]

CC(C)(COCC1CO1)COCC1CO1 (configuration not stated)
inactive: Potency [14] > 92 µM | Potency [3] | outcome [4] | outcome [5] | Potency [6] | Potency [15] | Potency [16] | Potency [8] | Potency [9] | Potency [10] | Potency [11] | max response [12] -5.18% | outcome [13]

C=CCO
inactive: Potency [14] > 92 µM | outcome [1] | Potency [2] | Potency [3] | outcome [4] | outcome [5] | Potency [6] | Potency [16] | Potency [7] | Potency [8] | Potency [9] | Potency [10] | Potency [11] | max response [12] 9.9% | outcome [13]

CCC(Cl)[N+](=O)[O-] (configuration not stated)
inactive: outcome [1] | Potency [2] | Potency [3] | outcome [4] | outcome [5] | Potency [6] | Potency [16] | Potency [7] | Potency [8] | Potency [9] | Potency [10] | Potency [11] | outcome [13]
